Laboratory results: PubChem BioAssay (NCATS)
Results filed as inconclusive are left out. Calls of active or inactive are those of the source. Unless noted, calls follow the shape of the dose curve; as a rule, active = well fitted curve in the direction sought with a large enough effect; inconclusive = small, poorly fitted or top-dose-only effect, or another doubt; inactive = no such curve, though single readings can be large; an effect the other way counts as inactive or inconclusive.

Assays:
[1] = Confirmatory qHTS for activators (rescue) of SARS-CoV-2 Cytopathic Effect (CPE) (AID 1508606; calls by dose curve; also: potency is read from the fitted curve at half-maximal effect; nearly all actives have a fitted effect of over 70% in size)
[2] = Cytotoxicity counterscreen for inhibitors of SARS-CoV-2 cell entry (AID 1645845; calls by dose curve; also: nearly all actives have a fitted effect of over 50% in size)
Outline: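 Expi293F/hACE2 cells seeded overnight; cpd pin-transferred in DMSO, 1 h preincubation, + media, 48 h 37 C 5% CO2; ATPLite 1step luminescence; normalized to cells and no cells.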

[3] = qHTS to identify inhibitors of the type 1 interferon - major histocompatibility complex class I in skeletal muscle: primary screen against the NCATS Mechanism Interrogation Plate v5.0 (MIPE) Libary (AID 1347411); also: nearly all actives have a fitted effect of over 65% in size
Outline: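 Luminescence from HiBiT-tagged endogenous HLA-B*08:01 served as the MHC class I read-out. CRISPR-engineered C25cl48 human myoblasts received 4.0 ng/ml IFN-beta plus compound for 24 hrs, with an 11-point, 1:3 series topping at 46 uM final.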

[4] = OV-KATE Cancer Cell Toxicity qHTS against the NCATS CANVASS Library (AID 1347345)
Outline: (§1)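 Per well, 1000 cells; exposure 72 h with compound at 11 final concentrations; readout CellTiter-Glo luminescence.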

[5] = UWB1.289 Cancer Cell Toxicity qHTS against the NCATS CANVASS Library (AID 1347347); also: series mostly up to about 38 µM; nearly all actives have a fitted effect of over 60% in size
Outline: as §1

[6] = OV-SAHO Cancer Cell Toxicity qHTS against the NCATS CANVASS Library (AID 1347348); also: series mostly up to about 38 µM; nearly all actives have a fitted effect of over 55% in size
Outline: as §1

[7] = SW1088 Cancer Cell Toxicity qHTS against the NCATS CANVASS Library (AID 1347350); also: nearly all actives have a fitted effect of over 75% in size
Outline: as §1

[8] = U-118MG Cancer Cell Toxicity qHTS against the NCATS CANVASS Library (AID 1347351); also: series mostly up to about 38 µM
Outline: as §1

[9] = COV-362 Cancer Cell Toxicity qHTS against the NCATS CANVASS Library (AID 1347352); also: series mostly up to about 38 µM
Outline: (§2)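 Luminescent ATP read-out (CellTiter-Glo, 15min at room temperature) measures survival after cells face an 11-point compound series for 72 hours at 37 degrees C/5% CO2.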

[10] = UWB1.289-WTBRCA1 Cancer Cell Toxicity qHTS against the NCATS CANVASS Library (AID 1347354)
Outline: as §2

[11] = HEK293 18hr Apoptosis Induction qHTS against the NCATS CANVASS Library (AID 1347357)
Outline: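 HEK293 cells (500/well, DMEM + 10% FBS) treated with an 11-point series for 18 h at 37 degrees C. Caspase-3/7 activity read by Caspase-Glo luminescence after 15 min at room temperature.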

[12] = HPAF-II 12hr Apoptosis Induction qHTS against the NCATS CANVASS Library (AID 1347358)
Outline: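 500 HPAF-II cells/well; cmpds 11-pt; 12 hr, 37 degrees C/5% CO2; Caspase-Glo 3/7 added, 15 min RT dark; luminescence read. Doxorubicin titration as control.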

[13] = HEK293 24hr Apoptosis Induction qHTS against the NCATS CANVASS Library (AID 1347359)
Outline: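 HEK293 cells (500/well, DMEM + 10% FBS) were exposed to compounds in an 11-point series for 24 hours at 37 degrees C, then caspase-3/7 activity was read by Caspase-Glo DEVD luciferase luminescence after 15 min.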

[14] = HEK293 12hr Apoptosis Induction qHTS against the NCATS CANVASS Library (AID 1347361)
Outline: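 HEK293 cells (500/well) were exposed to an 11-point qHTS concentration series for 12 hours at 37 degrees C. Caspase-3/7 activity was then read by DEVD-substrate luciferase luminescence after 15 min at room temperature.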

[15] = tested on: NAD(P)H diaphorase (Clostridium kluyveri); experiment: Diaphorse counterscreen qHTS: Assay Interference Panel against the NCATS CANVASS Library (AID 1347362)
Outline: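 Clostridium kluyveri diaphorase in PBS with 0.01% Tween-20 was preincubated 15 min at room temperature in the dark with compounds (11-point series). Resorufin fluorescence (ex 525/20, em 598/25) was read 5 min after adding resazurin/NADH.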

[16] = biological target: Luciferin 4-monooxygenase (Photinus pyralis) (UniProt P08659); experiment: Firefly luciferase counterscreen qHTS: Assay Interference Panel against the NCATS CANVASS Library (AID 1347363); also: series mostly up to about 57 µM
Chain of Luciferin 4-monooxygenase (Photinus pyralis) (P08659 whole entry, looked up): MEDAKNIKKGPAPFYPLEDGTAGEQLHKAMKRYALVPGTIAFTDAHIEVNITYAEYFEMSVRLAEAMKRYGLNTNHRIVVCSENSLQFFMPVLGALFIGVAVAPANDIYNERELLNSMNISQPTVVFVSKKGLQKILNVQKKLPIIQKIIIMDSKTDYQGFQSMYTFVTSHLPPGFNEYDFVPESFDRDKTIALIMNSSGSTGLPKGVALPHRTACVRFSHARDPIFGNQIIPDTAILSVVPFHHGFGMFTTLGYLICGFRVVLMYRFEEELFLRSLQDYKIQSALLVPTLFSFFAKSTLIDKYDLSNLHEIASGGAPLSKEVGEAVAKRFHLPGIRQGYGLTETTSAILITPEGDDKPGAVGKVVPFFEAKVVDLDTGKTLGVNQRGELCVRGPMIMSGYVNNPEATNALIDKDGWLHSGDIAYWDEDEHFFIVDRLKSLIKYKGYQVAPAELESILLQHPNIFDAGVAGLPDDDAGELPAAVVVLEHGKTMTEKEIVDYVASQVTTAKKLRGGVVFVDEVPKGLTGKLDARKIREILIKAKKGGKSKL
Outline: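 Purified P. pyralis luciferase was added to compounds (11-point series) preincubated 15 min at room temperature with substrate containing 0.013 mM D-luciferin and 0.013 mM ATP; luminescence was read after 5 min.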

[17] = KB-3-1 Cancer Cell Toxicity qHTS against the NCATS CANVASS Library (AID 1347366); also: series mostly up to about 46 µM; nearly all actives have a fitted effect of over 75% in size
Outline: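 KB-3-1 cells (500/well) in DMEM with 10% FBS were exposed to compounds for 72 h at 37C. Viability was read by CellTiter-Glo luminescence.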

[18] = MCF7 Cancer Cell Toxicity qHTS against the NCATS CANVASS Library (AID 1347369)
Outline: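 MCF7 cells (500/well) were exposed 72 h at 37 °C to compounds in an 11-point series. Viability was read as ATP content by CellTiterGlo luminescence.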

[19] = biological target: Nuclear receptor subfamily 1 group I member 3 (Homo sapiens) (UniProt Q14994); experiment: qHTS for Constitutive Androstane Receptor (CAR) Antagonist screened against the NCATS CANVASS Library (AID 1347372);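 also: cells stimulated with 50 nM CITCO agonist so inhibition reflects antagonism; series mostly up to about 46 µM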
Chain of Nuclear receptor subfamily 1 group I member 3 (Homo sapiens) (Q14994 whole entry, looked up): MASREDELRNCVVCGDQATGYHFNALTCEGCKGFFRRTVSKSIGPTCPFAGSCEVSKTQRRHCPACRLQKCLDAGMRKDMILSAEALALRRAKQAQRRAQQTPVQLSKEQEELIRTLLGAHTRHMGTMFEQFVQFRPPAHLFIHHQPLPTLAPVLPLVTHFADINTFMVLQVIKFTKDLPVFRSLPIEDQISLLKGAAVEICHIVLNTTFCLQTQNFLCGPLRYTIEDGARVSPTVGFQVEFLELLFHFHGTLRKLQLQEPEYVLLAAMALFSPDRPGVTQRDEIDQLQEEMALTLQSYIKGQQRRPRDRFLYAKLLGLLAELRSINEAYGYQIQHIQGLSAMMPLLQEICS
Outline: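 HepG2 cells stably carrying hCAR and a CYP2B6-2.2kb luciferase reporter were exposed to compounds plus 50 nM CITCO for 24hr at 37C. CAR activity was read by ONE-Glo luminescence, with viability measured first by CellTiter-Fluor.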

[20] = biological target: Nuclear receptor subfamily 1 group I member 3 (Homo sapiens) (UniProt Q14994); experiment: qHTS for Constitutive Androstane Receptor (CAR) Agonist screened against the NCATS CANVASS Library (AID 1347373);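 also: every well also contained 1.5 µM PK11195 alongside the test compound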
Outline: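 HepG2-hCAR-CYP2B6 cells, 2500/well, attached 4hr; cpd + PK11195 1.5uM final; 24hr 37C 5% CO2. CellTiter-Fluor viability read, then ONE-Glo luminescence for CAR activation.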

Measured: Potency

CN1CCCCC1Cn1cc(C(=O)c2cc([N+](=O)[O-])ccc2I)c2ccccc21 (stereo not drawn)
active: [1] 10 µM

CN1CCC2=C(C1)c1ccccc1Cc1ccccc12
inactive: [2]

COc1cc(C(=O)N2CC[C@@H](O)[C@@H](N)C2)cc2nc(-c3cc4ccccc4n3CC3CC3)n(C)c12
inactive: [3] | [2]

CN1C(=O)[C@]23CC4C(C)(C)[C@@]5(C[C@@]41CN2CC[C@@]3(C)O)C(=O)Nc1c5ccc2c1OC=CC(C)(C)O2 (stereo partly drawn)
not listed: [1] | [2] | [3]
inactive: all other assays above

C/C=C1/CN2CC[C@]34C(=Nc5ccccc53)[C@@H]2C[C@@H]1[C@H]4C(=O)OC
not listed: [1] | [2] | [3]
inactive: all other assays above

NC(=O)[C@@H](CC1CC1)[C@@H](CCC(F)(F)F)C(=O)N[C@H]1N=C(c2ccccc2)c2cccc(F)c2NC1=O
inactive: [3] | [2]

COc1ccc(CCNCc2ccc(OC)c3ccccc23)cc1
active: [1] 11.2 µM

C/C=C(\C)C(=O)O[C@H]1CC2C(=C1C)[C@H]1OC(=O)[C@](C)(O)[C@]1(O)[C@H](OC(=O)CCC)C[C@@]2(C)OC(C)=O (stereo partly drawn)
active: [1] 2.2 µM

CN1CN(c2ccccc2)C2(CCN(CCCC(=O)c3ccc(F)cc3)CC2)C1=O
active: [1] 7.08 µM
